The source of these data is PubChem BioAssay (NCATS).

Where “and” joins values, the source holds several entries; their conditions need not be identical. Equal values may be shown once. Unmarked numbers belong to inactive results. Records with an inconclusive call do not appear. For some of these results: Potency and affinity values are given separately. Calls of active or inactive are those of the source. Unless noted, how the calls were made is not given here.

For experiment [1] the following is noted: Ebola virus entry assay, ratio channel.
The conditions of experiment [2]: Ebola virus entry assay, green channel fluorescence.
A short description of experiment [3]: qHTS assay for small molecule agonists of the antioxidant response element (ARE) signaling pathway measured by Nrf2-dependant transcriptional activity (AID 720636; active means well fitted curve in the direction sought with a large enough effect in the repeat runs; an effect the other way counts as inactive or inconclusive;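 further: HepG2 cells with an ARE-driven luciferase reporter; % of control where 0% means no effect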). As to conditions: ARE-luc HepG2, Nrf2 luciferase reporter, 16 h; series mostly up to 92.4 µM. The gist of the method:
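Attachment 6 hr at 37 C, then compound versus DMSO vehicle for 16 hr in ARE-luc HepG2 cells (1% dialyzed FBS); luminescence recorded 30 min after ONE-Glo addition at room temperature.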
Background: qHTS replaces the single test concentration by a dilution series.

A short description of experiment [4]: qHTS assay for small molecule antagonists of the retinoid-related orphan receptor gamma (ROR-gamma) signaling pathway - cell viability counter screen (AID 720652; active means well fitted curve in the direction sought with a large enough effect in the repeat runs; an effect the other way counts as inactive or inconclusive;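 further: compound exposure lasted 16 hr before ATP read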; further: potency means the concentration at half of the fitted maximal effect). As to conditions: RORgamma reporter cell line viability counter screen; series mostly up to 92.2 µM. Put shortly:
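Cytotoxicity is quantified via intracellular ATP (CellTiter-Glo luminescence) in doxycycline-induced CHO ROR response element-luciferase reporter cells treated with compound for 16 hr at 37 C, 5% CO2.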

Experiment [5] in a line: qHTS assay for small molecule agonists of the antioxidant response element (ARE) signaling pathway measured by Nrf2-dependant transcriptional activity - cell viability counter screen (AID 720653; active means well fitted curve in the direction sought with a large enough effect in the repeat runs; an effect the other way counts as inactive or inconclusive; further: on the % scale 0 is the no-effect control and ±100 the full control effect). The settings on record: ARE-bla HepG2 viability, CellTiter-Glo ATP luminescence, 16 h; max response: active compounds read low. The gist of the method:
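ARE-bla HepG2 cells treated with compounds for 16 h at 37C; this counter screen measures viability as intracellular ATP by CellTiter-Glo luminescence after 30 min at room temperature.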

A short description of experiment [6]: qHTS assay for cell viability of HEK293 cells (AID 743288; active means well fitted curve in the direction sought with a large enough effect; an effect the other way counts as inactive or inconclusive; further: on the % scale 0 is the no-effect control and ±100 the full control effect; nearly all actives have a fitted effect of over 50% in size). The settings on record: ATP luminescence (CellTiter-Glo), 18 h; max response: active compounds read low. Put shortly: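 HEK293 parental, 2,000 cells/well; ≥5 h pre-incubation 37 C; pintool compound addition; 18 h, 37 C; CellTiter-Glo 30 min RT; luminescence read.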
A short description of experiment [7]: qHTS assay for cell viability of the p53RE-bla HCT-116 cell line (AID 743292; active means well fitted curve in the direction sought with a large enough effect; an effect the other way counts as inactive or inconclusive; further: on the % scale 0 is the no-effect control and ±100 the full control effect; nearly all actives have a fitted effect of over 55% in size). As to conditions: p53RE-bla HCT-116 viability, ATP luminescence, 16 h; series mostly up to 95 µM. Put shortly:
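Compound-exposed HCT-116 (p53RE-bla) cells, 4,000 per well, were kept 16 h at 37 C following a 5 h preincubation. Cell number was estimated from total ATP by CellTiter-Glo luminescence read after 30 min at room temperature.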

Experiment [8] is described as follows: qHTS Assay for Identifying Gametocytocidal Compounds (AID 743244; active means well fitted curve in the direction sought with a large enough effect; an effect the other way counts as inactive or inconclusive;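 further: on the % scale 0 is the no-effect control and ±100 the full control effect; actives lower the fluorescent signal which means gametocytes are killed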). The settings on record: P. falciparum 3D7 stage III-V gametocytes, alamarBlue, 72 h; max response: active compounds read low. The gist of the method:
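Viability read-out was resazurin reduction (alamarBlue, 24 h) measured at Ex 525/Em 598 nm. Beforehand, late-stage (III-V) 3D7 P. falciparum gametocytes at 20,000 cells/well were incubated with compound 72 h at 37C under 5% CO2.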

`COc1ccccc1O`: the outcome in experiment [1] and in experiment [2] was inactive.

With `COc1ccc2c(c1)c1c3n2CCN(C)C3=NCC1`, the outcome in experiment [1] and in experiment [2] was inactive.

Consider `O=c1cc(-c2ccccc2)oc2ccccc12`, for which the outcome in experiment [1] and in experiment [2] was inactive.

As to `CC(C)(c1ccc(O)cc1)c1ccc(O)cc1`, the result in experiment [1] and in experiment [2] was inactive.

On to `Nc1ccc([N+](=O)[O-])cc1O`, for which the outcome in experiment [1] and in experiment [2] was inactive.

As to `O=C1NS(=O)(=O)c2ccccc21`, the result in experiment [1] and in experiment [2] was inactive.

Turning to `CC1=C(/C=C/C(C)=C/C=C/C(C)=C/C(=O)O)C(C)(C)CCC1`, the result in experiment [1] and in experiment [2] was inactive.

For the compound `CCCCCCCCCCCCCC[N+](C)(C)C`, the concentration at half-maximal activity (AC50) (as a rule, the concentration giving half of the maximal activity seen) in experiment [1] was 25.1 µM (active).

On to `Nc1nc2c(ncn2CCC(CO)CO)c(=O)[nH]1`, for which the result in experiment [1] and in experiment [2] was inactive.

With `O=C(NO)c1ccccc1`, the outcome in experiment [1] and in experiment [2] was inactive.

Take `CCCCCCCCCCCCCC(=O)OC(C)C`: the outcome in experiment [1] and in experiment [2] was inactive.

In the case of `Brc1ccccc1-c1ccccc1`, the outcome in experiment [1] and in experiment [2] was inactive.

Regarding `Nc1ccc(O)c([N+](=O)[O-])c1`, the result in experiment [1] and in experiment [2] was inactive.

For `CCCCC(CC)COC(=O)/C=C/c1ccc(OC)cc1` (stereo not drawn), the result in experiment [1] and in experiment [2] was inactive.

Take `Nc1ccccc1N`: the outcome in experiment [1] and in experiment [2] was inactive.

Regarding `CC(C)OC(=O)c1cc(C(=O)OC(C)C)cc([N+](=O)[O-])c1`, the outcome in experiment [1] and in experiment [2] was inactive.

As to `CS(=O)(=O)Nc1ccc([N+](=O)[O-])cc1Oc1ccccc1`, the outcome in experiment [1] and in experiment [2] was inactive.

As for `CN(C)c1ccc(N=NS(=O)(=O)O)cc1`, in experiment [1], the outcome was inactive.

Take `CC(C)(C)C(O)/C=C/c1ccc2c(c1)OCO2` (stereo not drawn): the outcome in experiment [1] and in experiment [2] was inactive.

Take `Nc1nc2ccc([N+](=O)[O-])cc2s1`: in experiment [1], the result was inactive.

For `CC(C)C(C)(C)C(C)(C)C(C)(C)S`, the outcome in experiment [1] and in experiment [2] was inactive.

Regarding `NC(CO)C(=O)NNCc1ccc(O)c(O)c1O` (stereo not drawn), the result in experiment [1] and in experiment [2] was inactive.

Take `CC(C)(C)c1nnc(NS(=O)(=O)c2ccccc2)s1`: the outcome in experiment [1] and in experiment [2] was inactive.

For `COC(=O)c1c(Cl)c(Cl)c(C(=O)OC)c(Cl)c1Cl`, the outcome in experiment [1] and in experiment [2] was inactive.

Consider `CN(C)CC/C=C1/c2ccccc2COc2ccc(CC(=O)O)cc21`, for which the outcome in experiment [1] and in experiment [2] was inactive.

Consider `NCCO`, for which the result in experiment [1] and in experiment [2] was inactive.

Consider `CN1C(=O)c2ccccc2C1=O`, for which the outcome in experiment [1] and in experiment [2] was inactive.

Consider `CC[N+](C)(CC)CCOC(=O)C(O)(c1ccccc1)C1CCCCC1` (stereo not drawn), for which the outcome in experiment [1] and in experiment [2] was inactive.

As for `Cc1ccc(N)cc1O`, the result in experiment [1] and in experiment [2] was inactive.

On to `CCC(C(=O)O)c1ccc(N2Cc3ccccc3C2=O)cc1` (stereo not drawn), for which the outcome in experiment [1] and in experiment [2] was inactive.

Consider `O=S(c1cc(Cl)cc(Cl)c1O)c1cc(Cl)cc(Cl)c1O`, for which the result in experiment [1] and in experiment [2] was inactive.

`CCc1c(C)[nH]c2c1C(=O)C(CN1CCOCC1)CC2` (stereo not drawn): the result in experiment [1] and in experiment [2] was inactive.

In the case of `CC(=O)Oc1cccc(C)c1`, the result in experiment [1] and in experiment [2] was inactive.

Regarding `C1=CC2C3C=CC(C3)C2C1` (stereo not drawn), the outcome in experiment [1] and in experiment [2] was inactive.

With `Nc1nnnn1-c1ccccc1`, the result in experiment [1] and in experiment [2] was inactive.

On to `CC(C)(C)c1ccc(O)c(O)c1`, for which the outcome in experiment [1] and in experiment [2] was inactive.

In the case of `CC1=NN(c2ccccc2)C(=O)C1`, the outcome in experiment [1] and in experiment [2] was inactive.

As for `CCCCC/C(C=O)=C\c1ccccc1`, the result in experiment [1] and in experiment [2] was inactive.

Regarding `CCCCCCCC(=O)OCC(O)CO` (stereo not drawn), the result in experiment [1] and in experiment [2] was inactive.

With `Nc1ccc(Sc2ccc(N)cc2)cc1`, the Potency entry in experiment [3], in experiment [4] and in experiment [7] was “inactive” throughout. Further, the max response in experiment [5] is 10% and -10.9%; in experiment [6] it was 1.17% and -4.98%. In addition, the result in experiment [1] and in experiment [2] was inactive.

For the compound `CCCCC(CC)COC(=O)c1ccccc1C(=O)OCC(CC)CCCC` (stereo not drawn), the Potency result in experiment [3], in experiment [4] and in experiment [7] was “inactive” throughout. Moreover, the max response is -8.88% and -12.5% in experiment [5]; 10.4% in experiment [8]; -14% and -11% in experiment [6]. Besides, the result in experiment [1] and in experiment [2] was inactive.

`CO/C=C(/C(=O)OC)c1ccccc1Oc1cc(Oc2ccccc2C#N)ncn1`: the Potency entry in experiment [3] and in experiment [7] was “inactive” in each case. Moreover, the max response in experiment [8] was 18.4%; in experiment [6], -25.4%. Besides, the result in experiment [1] and in experiment [2] was inactive.

Turning to `COC(C)(C)CCCC(C)C/C=C/C(C)=C/C(=O)OC(C)C` (stereo not drawn), the max response in experiment [5] was -7.11% and 1.67%; in experiment [8], -9.95%; in experiment [6], -16.1% and -28.4%. Also, the Potency entry in experiment [7] was “inactive”. Moreover, the outcome in experiment [1] and in experiment [2] was inactive.

On to `CCOP(=O)(NC(C)C)Oc1ccc(SC)c(C)c1` (stereo not drawn), for which the Potency result in experiment [3], in experiment [4] and in experiment [7] was “inactive” in each case. Besides, the max response in experiment [5] is -14.8% and -8.95%; in experiment [8], 14.8%; in experiment [6], -28.9% and -13.9%. In addition, the result in experiment [1] and in experiment [2] was inactive.

For `O=S(=O)(O)C(F)(F)C(F)(F)C(F)(F)C(F)(F)C(F)(F)C(F)(F)C(F)(F)C(F)(F)F`, the Potency result in experiment [3] and in experiment [7] was “inactive” throughout. The max response in experiment [5] was 2.35% and -3.55%; in experiment [8] it was -9.5%; in experiment [6] it was -7.88% and -13.4%. Further, the outcome in experiment [1] and in experiment [2] was inactive.

Regarding `Nc1ccc(Cl)cc1`, the Potency entry in experiment [3], in experiment [4] and in experiment [7] was “inactive” in each case. For the same compound, the max response in experiment [5] is -5.98%; in experiment [8], 4.15%; in experiment [6], -6.22%. In addition, the outcome in experiment [1] and in experiment [2] was inactive.

For `COc1ccc(C(c2ccc(OC)cc2)C(Cl)(Cl)Cl)cc1`, the Potency result in experiment [3] and in experiment [7] was “inactive” each time. Further, the Potency in experiment [4] was 66.8 µM (active) and 42.2 µM (active). The max response in experiment [5] was 5.23% and -7.02% and -11.5%; in experiment [8], -11%; in experiment [6], -23.2% and -28.9% and -19.6%. Besides, in experiment [1], the AC50 is 22.4 µM (active). The compound was called inactive in experiment [2].
